Over roughly 5,800 sequences, “enrichment r” has its median near 0.68; the highest 2% begin near 11. The entries come from a sample that favours the highest values as a whole.
T1: UNK ZnF1-6 (called full-length) (human, UniProt Q9C0B0 30-357)
T1 sequence: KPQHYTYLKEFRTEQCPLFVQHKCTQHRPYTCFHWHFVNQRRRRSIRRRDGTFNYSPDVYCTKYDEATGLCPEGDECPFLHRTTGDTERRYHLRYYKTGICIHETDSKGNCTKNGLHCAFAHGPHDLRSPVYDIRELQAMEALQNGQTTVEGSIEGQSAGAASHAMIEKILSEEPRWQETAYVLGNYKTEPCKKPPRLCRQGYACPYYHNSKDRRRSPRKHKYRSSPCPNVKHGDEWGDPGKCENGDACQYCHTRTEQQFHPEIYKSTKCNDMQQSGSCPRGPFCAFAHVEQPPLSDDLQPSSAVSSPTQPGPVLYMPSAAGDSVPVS

B1: chr12:48145849:48145950:+|3pUTR|ENSG00000152556|msi1|FALSE|unique (ssRNA)
RNA: GGGAGUUCUACAGUCCGACGAUCCAUGACCAGUUCUGGCCAGGAGCUGGAGGAGCAGGCAGUGGGUGGGAGCUCCUUUUAGGUAGAAUUUAACAUGACUUCUGCCCCAGCUUUAUCUGUCACACAAGGCUGGGCACCUCUAGUCAACAGAGGAUUGAGCAUCA
B2: chr1:165890246:165890361:+|CDS|ENSG00000143179|unk|FALSE|unique (ssRNA)
RNA: GGGAGUUCUACAGUCCGACGAUCCUCCUGGGGCAGAAUGAGGUGGACUAUCGCCAGAAGCAGGUGGUCAUCCUGAGCCAGGAUAGCUUCUACCGUGUCCUUACCUCGGAGCAGAAGGCCAAAGCCCUGAAGGGCCAGUUCAACCAACAGAGGAUUGAGCAUCA
B3: chr2:96875881:96876275:-|three_prime_utr|ENSG00000168754|control|control|control (ssRNA)
RNA: GGGAGUUCUACAGUCCGACGAUCUCGCCCACCCCUCAGCCCUCCUCCCAGCCAUCUCCUCUUCCCUAAGGCCUCUGUCUCCAUAGCUCUGGUUUCCCUGGGCCUCAGUCCUCCCCACCCUCCUUCCUCUGUCUCCCUGUCACUCAACAGAGGAUUGAGCAUCA
B4: chr5:95604386:95604487:+|3pUTR|ENSG00000164291|msi1|total|mutant (ssRNA)
RNA: GGGAGUUCUACAGUCCGACGAUCCCUGCCAUCCAGUUCCCCCUCCAAGAAGCAAGUACCGAAACCACCUGCUUACGCAUUUUCCGAGAUUGGCCACAAAUUUAUAAACAAAUGUAUAUAUUCCUUUCCCCCUACACAAACGGUCAACAGAGGAUUGAGCAUCA
B5: ENSG00000198589:be:win_9101|3pUTR|ENSG00000198589|bound_else_gene|NA|bound_elsewhere_windowed (ssRNA)
RNA: GGGAGUUCUACAGUCCGACGAUCUUCAAGCAUGUUUUAGACCUAGAAAAGUAUGGUUUGGGGGAGGCUAUUUUAUUGUGUGGUUAGCACAAGGAAUCUAAUUUAUAGCAAGUGUGAAAUAGUUACCAUUUUUUCCUGAUCUGUCAACAGAGGAUUGAGCAUCA
B6: chr1:229632307:229632408:+|CDS|ENSG00000135763|unk|FALSE|bound_elsewhere (ssRNA)
RNA: GGGAGUUCUACAGUCCGACGAUCAUUUUAUAAGAAAAAGCUUGAACUGAAGGAAGAUAUUGUUGAAAGGCUUUGGAUCUAUAUAGAUAACAUUUUACAUAGCAGAAAAUUGCAGAAUCUCCUCAAGAAUGGAAAGACCAUUAACAACAGAGGAUUGAGCAUCA

What follows are binders tested against T1, UNK ZnF1-6 (called full-length) (assay: nsRBNS (natural sequence RNA bind-n-seq); RBNS binding buffer (assumed for nsRBNS): 25 mM Tris pH 7.5, 150 mM KCl, 3 mM MgCl2, 0.01% Triton X-100, 500 ug/ml BSA, 20 U/ml SUPERase-In, 4 C; UNK is unkempt and MSI1 is Musashi-1; names of the RNAs are library labels; protein concentration not given here; high values mean tight binding).

Binder	binding signal
B1	6.28 enrichment R
B2	0.748 enrichment R
B3	1.84 enrichment R
B4	1.51 enrichment R
B5	2.96 enrichment R
B6	2.37 enrichment R

From PMC12136788
